Reference: PubChem BioAssay (EPA / NIEHS)
Results filed as inconclusive are left out. Calls of active or inactive are those of the source. Rule for the calls, unless noted: active = hit-call score of the fitted dose curve at least 0.9, where 1 is the maximum; inconclusive = response in the unintended direction; inactive = score below 0.9.

What was measured:
TIMP1, TIMP1 (gene 7076) = test: LTEA_HepaRG_TIMP1: Life Technologies and Expression Analysis (LTEA) Assay for TIMP1 using HepaRG (AID 2283534; active = hit-call score of the fitted dose curve at least 0.9, where 1 is the maximum; inactive = score below 0.9;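 note: TaqMan qRT-PCR signal normalized to ACTB GAPDH and POLR2A housekeeping genes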); settings: mRNA level, 48 h; actives raise or lower the signal
Method in brief: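 TIMP1 induction or repression in HepaRG cells after 48 h chemical exposure (eight concentrations, highest 100 uM), assessed by normalized qRT-PCR with bidirectional fitting to DMSO controls.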

[1] = read-out: Tumor necrosis factor receptor 1 (TNFRSF1A), TNFRSF1A (gene 7132); test: LTEA_HepaRG_TNFRSF1A: Life Technologies and Expression Analysis (LTEA) Assay for Tumor necrosis factor receptor 1 (TNFRSF1A) using HepaRG (AID 2283535; active = hit-call score of the fitted dose curve at least 0.9, where 1 is the maximum; inactive = score below 0.9); settings: mRNA level, 48 h; actives raise or lower the signal
Method in brief: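 Assay uses 48 h chemical treatment of differentiated HepaRG monolayers, tested in duplicate at eight concentrations from 100 uM downward in 0.5% DMSO. mRNA is normalized to ACTB, GAPDH and POLR2A, with induction or suppression fitted relative to vehicle.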

[2] = read-out: Cellular tumor antigen p53 (Homo sapiens) (UniProt P04637); test: LTEA_HepaRG_TP53: Life Technologies and Expression Analysis (LTEA) Assay for Tumor Protein P53 (TP53) using HepaRG (AID 2283537; active = hit-call score of the fitted dose curve at least 0.9, where 1 is the maximum; inactive = score below 0.9); settings: mRNA level, 48 h; actives raise or lower the signal
Method in brief: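 TP53 transcript measured by qRT-PCR, normalized to three housekeeping genes, after 48 h treatment of human HepaRG cultures with chemicals from 100 uM downward in half-log steps (0.5% DMSO vehicle, serum-free induction medium). Up- or down-regulation fitted against DMSO.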

[3] = read-out: UDP glucuronosyltransferase (UGT1A1), UGT1A1 (gene 54658); test: LTEA_HepaRG_UGT1A1: Life Technologies and Expression Analysis (LTEA) Assay for UDP glucuronosyltransferase (UGT1A1) using HepaRG (AID 2283538; active = hit-call score of the fitted dose curve at least 0.9, where 1 is the maximum; inactive = score below 0.9); settings: mRNA level, 48 h; actives raise or lower the signal
Method in brief: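 mRNA induction or loss of UGT1A1, by TaqMan qRT-PCR, in duplicate HepaRG wells after 48 h exposure to half-log dilutions topping at 100 uM; DMSO (0.5%) served as baseline.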

[4] = read-out: UDP glucuronosyltransferase (UGT1A6), UGT1A6 (gene 54578); test: LTEA_HepaRG_UGT1A6: Life Technologies and Expression Analysis (LTEA) Assay for UDP glucuronosyltransferase (UGT1A6) using HepaRG (AID 2283539; active = hit-call score of the fitted dose curve at least 0.9, where 1 is the maximum; inactive = score below 0.9); settings: mRNA level, 48 h; actives raise or lower the signal
Method in brief: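 Measures mRNA change in HepaRG hepatic cells exposed 48 h to chemicals (eight-point, maximum 100 uM, 0.5% DMSO vehicle) in serum-free induction medium. Expression normalized to endogenous controls; DMSO served as negative control and baseline.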

[5] = read-out: X-box binding protein 1 (XBP1), XBP1 (gene 7494); test: LTEA_HepaRG_XBP1: Life Technologies and Expression Analysis (LTEA) Assay for X-box binding protein 1 (XBP1) using HepaRG (AID 2283540; active = hit-call score of the fitted dose curve at least 0.9, where 1 is the maximum; inactive = score below 0.9); settings: mRNA level, 48 h; actives raise or lower the signal
Method in brief: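 Eight concentrations (half-log, highest 100 uM, 0.5% DMSO) tested in duplicate on HepaRG cells over 48 h in serum-free induction medium; qRT-PCR of XBP1 normalised to ACTB, GAPDH, POLR2A.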

[6] = LTEA_HepaRG_LDH_cytotoxicity: Cytotoxicity Assessment in the Life Technologies and Expression Analysis (LTEA) Assay (AID 2283563)
Method in brief: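 Spent-medium LDH after 48 h chemical exposure of HepaRG cells in serum-free induction medium; eight concentrations, half-log dilutions from 100 uM, duplicate wells, fitted upward relative to 0.5% DMSO.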

[7] = TOX21_p53_BLA_p2_viability: Viability Assessment in the Tox21 HCT-116 p53 Agonism Beta-lactamase Assay, Phase 2 (AID 2283591);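 note: compound exposure lasted 16 h at 37 °C; actives lower the ATP signal meaning cytotoxicity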
Method in brief: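 HCT116 p53-bla cells, 4000/well, dosed after 5 h plating (217-fold dilution of DMSO stocks) and incubated 16 h at 37C. Viability taken as cellular ATP by CellTiter-Glo luminescence after 30 min RT; signal loss marks cytotoxicity.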

[8] = TOX21_p53_BLA_p4_viability: Viability Assessment in the Tox21 HCT-116 p53 Agonism Beta-lactamase Assay, Phase 4 (AID 2283597);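 note: hits lower the luminescence signal meaning cytotoxicity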
Method in brief: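 In this multiplexed secondary endpoint, HCT116 cells (4000 per well, compound at 5 h, 16 h treatment) received CellTiter-Glo after the beta-lactamase read. Luminescence after 30 min RT reflects ATP, and falling signal marks cytotoxicity.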

[9] = target: Cellular tumor antigen p53 (Homo sapiens) (UniProt P04637); test: TOX21_p53_BLA_p4_ratio: Tox21 HCT-116 p53 Agonism Beta-lactamase Assay, Ratio, Phase 4 (AID 2283601)
Method in brief: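 HCT-116 p53 beta-lactamase reporter cells (4000/well) preincubated 5 h, then compound (217-fold dilution of DMSO stock) for 16 h at 37C. CCF4-AM substrate added 2 h at room temperature; 460/530 nm emission ratio fitted upward versus DMSO.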

[10] = Tanguay_ZF_120hpf_MORT_legacy: (Legacy) Oregon State University Tanguay Lab 120 Hour Post-fertilization zebrafish Assay for Mortality (AID 2283633)
Method in brief: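 Single dechorionated Tropical 5D embryos were held with test chemical (0.64% DMSO final) from 6 to 120 hpf at 28C under foil. Deaths at 24 or 120 hpf were recorded as binary calls, analysed for increase over DMSO controls.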

[11] = Tanguay_ZF_120hpf_AXIS_legacy: (Legacy) Oregon State University Tanguay Lab 120 Hour Post-fertilization zebrafish Assay for Body Axis Malformation (AID 2283635)
Method in brief: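 Each dechorionated embryo was exposed alone from 6 hpf, with DMSO at 0.64% (vol/vol) and trimethyltin chloride 5 uM as positive control. Axis malformation was recorded at 120 hpf unless the embryo had died.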

[12] = Tanguay_ZF_120hpf_EYE_legacy: (Legacy) Oregon State University Tanguay Lab 120 Hour Post-fertilization zebrafish Assay for Eye Malformation (AID 2283636);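 note: binary presence or absence of eye malformation scored by brightfield in 120 hpf larvae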
Method in brief: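 5D wild-type embryos, pronase-dechorionated at 4 hpf; static exposure 6–120 hpf, 28C, dark; DMSO 0.64% final; 5uM trimethyltin chloride positive control. Binary eye-defect scoring at 120 hpf; dead embryos not scored.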

[13] = Tanguay_ZF_120hpf_SNOU_legacy: (Legacy) Oregon State University Tanguay Lab 120 Hour Post-fertilization zebrafish Assay for Snout Malformation (AID 2283637)
Method in brief: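 Binary brightfield scoring of snout malformation at 120 hpf. Dechorionated 5D wild-type embryos, one per well, static exposure from 6 hpf at 28C, sealed and dark; final DMSO 0.64% (vol/vol), DMSO as baseline; 5uM trimethyltin chloride positive control.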

[14] = target: Cellular tumor antigen p53 (Homo sapiens) (UniProt P04637); test: TOX21_p53_BLA_p3_ratio: Tox21 HCT-116 p53 Agonism Beta-lactamase Assay, Ratio, Phase 3 (AID 2283596)
Method in brief: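 Cells were seeded at 4000/well, rested 5 h at 37C, then dosed with DMSO compound solutions (217-fold dilution) for 16 h. CCF4-AM substrate was loaded for 2 h at room temperature, and the 460/530 nm emission ratio was fitted for gain of signal versus DMSO.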

[15] = target: Cellular tumor antigen p53 (Homo sapiens) (UniProt P04637); test: TOX21_p53_BLA_p5_ratio: Tox21 HCT-116 p53 Agonism Beta-lactamase Assay, Ratio, Phase 5 (AID 2283599)
Method in brief: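 HCT-116 p53-bla cells (4000/well) plated 5 h, dosed with compound (217-fold DMSO dilution) for 16 h at 37 C; CCF4-AM substrate 2 h at room temperature. Activity is the 460/530 nm emission ratio (405 nm excitation), fitted in gain-of-signal direction versus DMSO.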

[16] = Tanguay_ZF_120hpf_YSE_legacy: (Legacy) Oregon State University Tanguay Lab 120 Hour Post-fertilization zebrafish Assay for Yolk Sac Edema (AID 2283634)
Method in brief: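 Single dechorionated embryos were held in sealed plates at 28C with test chemical (0.64% DMSO final) from 6 hpf until 120 hpf. Edema of the yolk sac was then recorded as a binary endpoint; non-mortality endpoints were skipped for dead embryos.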

[17] = TOX21_p53_BLA_p3_viability: Viability Assessment in the Tox21 HCT-116 p53 Agonism Beta-lactamase Assay, Phase 3 (AID 2283593);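 note: cells exposed to compound for 16 h before reading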
Method in brief: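 HCT116 cells, 4000/well, dosed 5 h after plating by pin transfer (217-fold dilution from DMSO stock) and incubated 16 h at 37C, 5% CO2. Viability read as ATP luminescence with CellTiter-Glo after 30 min at room temperature.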

Cellular tumor antigen p53 (Homo sapiens), sequence (P04637 whole entry, looked up): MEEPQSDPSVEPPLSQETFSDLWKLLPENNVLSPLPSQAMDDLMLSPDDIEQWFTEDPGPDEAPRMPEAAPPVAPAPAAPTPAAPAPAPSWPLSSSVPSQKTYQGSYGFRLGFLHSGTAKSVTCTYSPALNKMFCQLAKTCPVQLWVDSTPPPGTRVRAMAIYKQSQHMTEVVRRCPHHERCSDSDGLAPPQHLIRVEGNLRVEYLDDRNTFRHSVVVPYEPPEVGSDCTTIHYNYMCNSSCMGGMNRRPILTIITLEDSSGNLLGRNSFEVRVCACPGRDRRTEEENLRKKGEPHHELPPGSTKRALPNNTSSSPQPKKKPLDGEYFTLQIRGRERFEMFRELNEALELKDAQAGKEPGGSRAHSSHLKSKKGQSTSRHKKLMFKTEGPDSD

Row | Structure (SMILES) | outcome (TIMP1, TIMP1 (gene 7076)) | outcome [1] | outcome [2] | outcome [3] | outcome [4] | outcome [5] | outcome [6] | outcome [7] | outcome [8] | outcome [9] | outcome [10] | outcome [11] | outcome [12] | outcome [13] | outcome [14] | outcome [15] | AC50 [3] | outcome [16] | outcome [17]
1 | CCOC(=O)COc1cc(-n2ncc(C(F)(F)F)c(C)c2=O)c(F)cc1Cl | inactive | inactive | inactive | inactive | inactive | inactive | inactive | inactive | inactive | inactive | inactive | inactive | inactive | inactive | – | – | – | – | –
2 | CSC(=O)c1cccc2nnsc12 | inactive | inactive | inactive | inactive | inactive | inactive | inactive | – | inactive | inactive | inactive | inactive | inactive | inactive | inactive | inactive | – | – | –
3 | CCNc1nc(N)nc(Cl)n1 | inactive | inactive | inactive | – | inactive | inactive | inactive | – | – | inactive | inactive | inactive | inactive | inactive | inactive | inactive | 1.03 µM (active) | inactive | –
4 | C#C[C@]1(O)CC[C@H]2[C@@H]3CCC4=CC(=O)CC[C@@H]4[C@H]3CC[C@@]21CC | – | inactive | inactive | – | inactive | inactive | inactive | inactive | inactive | inactive | inactive | inactive | inactive | inactive | inactive | inactive | 0.291 µM (active) | – | inactive
5 | COC(=O)CSc1cc(N=c2sc(=O)n3n2CCCC3)c(F)cc1Cl | inactive | inactive | inactive | – | inactive | inactive | inactive | inactive | inactive | – | inactive | – | inactive | inactive | – | – | 41.4 µM (active) | inactive | inactive
6 | CCCCOC(=O)C(C)Oc1ccc(Oc2ccc(C(F)(F)F)cn2)cc1 (stereo not drawn) | inactive | inactive | inactive | inactive | inactive | inactive | inactive | inactive | inactive | inactive | inactive | inactive | inactive | inactive | inactive | inactive | – | – | inactive
7 | CC1(C)C(C=C(Cl)Cl)C1C(=O)OCc1cccc(Oc2ccccc2)c1 (stereo not drawn) | inactive | inactive | inactive | – | inactive | inactive | inactive | inactive | inactive | inactive | inactive | inactive | inactive | inactive | inactive | – | 14.6 µM (active) | inactive | inactive
